# Laboratory results taken from PubChem BioAssay AID1527 (The Scripps Research Institute Molecular Screening Center, 2009).
# Hit rate of the full screen: of about 290,000 compounds, about 2,600 (0.9%) were called active.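 How the source made its calls: active means inhibition above the mean of all tested compounds plus 3 SD, cutoff set per screening run (cut at about 7.5% in these data); inactive means the rest.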 The entries come from a sample that favours actives as a whole.
# Tested on: VIM-2 metallo-beta-lactamase (Pseudomonas aeruginosa)
# Assay: inhibition of VIM-2 nitrocefin hydrolysis – biochemical, epi-absorbance readout, Pseudomonas aeruginosa enzyme, primary screen (AID 1527);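 further: red hydrolysis product quenches plate fluorescence so inhibitors raise well fluorescence; 0% = enzyme with DMSO and 100% = DMSO without enzyme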
# Settings: purified VIM-2, nitrocefin hydrolysis, epi-absorbance fluorescence; at 5.6 µM; stronger effect = higher value
row,SMILES,inhibition
1,COc1ccc(Cl)cc1C(=O)NNC(=O)c1nc2nc(C)cc(C)n2n1,10.3% (active)
2,Cc1cc(C)c2nc3nc(C)cc(C)c3c(N)c2c1,23.4% (active)
3,O=C(NC1CC1)c1ccc2c(c1)NC(=O)c1ccccc1S2,1.27% (inactive)
4,Cc1cc(=O)oc(C)c1C(=O)NCCN(C)Cc1ccccc1,-1.11% (inactive)
5,COCCCNC(=O)[C@H]1N2C(=O)c3ccccc3C2SC1(C)C (some centres not stated),0.11% (inactive)
6,CCn1cc(C(=O)NCCO)c(=O)c2cc(F)c(N3CCN(C)CC3)cc21,1.17% (inactive)
7,Cc1ccccc1NC(=O)C1CCN(C(=O)NC2CCCCC2)CC1,-1.56% (inactive)
8,COCC(=O)N1CCc2ccc(NC(=O)c3ccccc3Cl)cc2C1,-2.32% (inactive)
9,COc1ccccc1OCCn1c(SCC(N)=O)nc2ccccc21,-0.1% (inactive)
10,O=C1Nc2cc(C(=O)N3CCC(N4CCCCC4)CC3)ccc2S/C1=C\c1ccccc1,27.9% (active)
11,CCC1(C)Cc2c(sc3nc(SC)nc(N)c23)CO1 (configuration not stated),-3.26% (inactive)
12,COc1cccc(NC(=O)c2cc(S(=O)(=O)N3CCc4ccccc43)cn2C)c1,-2.53% (inactive)
13,CCC1CCCCN1CCCNC(=O)Cn1nc(-c2ccccc2)ccc1=O (configuration not stated),-1.79% (inactive)
14,COc1cc(C)cc(CN2CCC(Cc3ccccc3)CC2)c1O,-1.32% (inactive)
15,CCCc1[nH]nc2c1C(c1c(C)nn(-c3ccccc3)c1Cl)C(C#N)=C(N)O2 (configuration not stated),-2.17% (inactive)
16,Oc1ccc2ccc3cccc[n+]3c2c1,34.2% (active)
17,Cc1ccc(SCC(=O)c2cc(C)c(OC(=S)N(C)C)c(C)c2)cc1,-4.92% (inactive)
18,COc1cc(/C=C2\CCCc3c2nc2ccccc2c3C(=O)O)cc(Cl)c1O,2.46% (inactive)
19,Cc1ccc2nc(Nc3ccccc3)cc(C)c2c1,0.49% (inactive)
20,O=C(NCC(=O)N1CCN(c2ccccc2F)CC1)c1cccs1,-3.61% (inactive)
21,O=C(NCC1CCCO1)c1ccccc1-c1nc(-c2ccccc2Cl)no1 (configuration not stated),-2.71% (inactive)
22,COc1cc(NS(=O)(=O)c2ccc(NC(=O)c3ccc([N+](=O)[O-])cc3)cc2)ncn1,-1.86% (inactive)
23,CN1CCN(c2nc(Nc3ccc(O)cc3)nc3ccccc23)CC1,12.2% (active)

row,SMILES,inhibition
1,O=C(CSc1ccc(-c2ccco2)nn1)Nc1cccc(F)c1,-1.64% (inactive)
2,O=C(NCCN1CCN(Cc2ccccc2)CC1)c1cc2c(=O)[nH]c3ccccc3c2s1,7.06% (inactive)
3,COc1ccc(C(=O)/C=C/c2cccnc2)c(OC)c1,-1.09% (inactive)
4,COc1ccc2c(c1OC)C(=O)N(c1ccc(O)cc1)C2,-1.4% (inactive)
5,O=C1CC(C(F)(F)C(F)(F)C(F)(F)C(F)(F)F)=Nc2ccccc2N1,-4.82% (inactive)
6,C/C(=N\NC(=O)C1(C)CC1(Br)Br)c1ccc(C)cc1C (configuration not stated),-0.97% (inactive)
7,O=c1oc2c(CN3CCCCC3)c(O)ccc2c2c1CCCCC2,-1.98% (inactive)
8,OCCN1CCN(c2nnc(-c3ccccc3)c3ccccc23)CC1,1.21% (inactive)
9,CSc1nc2ccccc2c(=O)n1Cc1ccc(F)cc1,-1.75% (inactive)
10,CC(NC(=O)C1CCCN(S(=O)(=O)c2ccc(-n3cnnn3)cc2)C1)c1ccc(F)cc1 (configuration not stated),1.19% (inactive)
11,Cc1c(OC(C)C(=O)NCC2CCC(C(=O)O)CC2)ccc2c1oc(=O)c1ccccc12 (configuration not stated),10.8% (active)
12,CSCC[C@H](NC(=O)OC(C)(C)C)C(=O)N/N=C/c1cc2ccc(C)cc2nc1Cl,0.5% (inactive)
13,COc1ccc(S(=O)(=O)N(CC(=O)NCc2ccco2)c2ccc(F)cc2)cc1,-4.2% (inactive)
14,C/C(=N\Nc1ccc(S(N)(=O)=O)cc1[N+](=O)[O-])c1cccs1,11.9% (active)
15,CCC(C)c1ccc(NC(=S)N2CCCC2)cc1 (configuration not stated),-4.58% (inactive)
16,Cc1c(C)c2c(OCC(=O)N[C@@H](C(=O)O)c3ccccc3)cc3c(c2oc1=O)CCC(C)(C)O3,10.8% (active)
17,O=C(NCCCN1CCOCC1)c1ccccc1NS(=O)(=O)c1ccc(Br)cc1,-2.82% (inactive)
18,Cc1cc(=O)oc2ccc(OCC(=O)O)cc12,-3.22% (inactive)
19,CC1=NN(c2ccc(Cl)c(C(=O)O)c2)C(=O)/C1=C/c1ccc(-c2ccccc2[N+](=O)[O-])o1,-1.65% (inactive)
20,O=C(N/N=C/c1ccc(Cl)c(Cl)c1)c1ccc2nc[nH]c2c1,-1.16% (inactive)
21,CCN(CC)CCCNC(=O)c1cc2c(=O)[nH]c3ccc(C)cc3c2s1,11.4% (active)
22,N#Cc1cc([N+](=O)[O-])ccc1NCC1CCCO1 (configuration not stated),-4.39% (inactive)
23,COc1cc(-c2nnn(CC(=O)NCc3ccccc3)n2)cc(OC)c1OC,-0.9% (inactive)

row,SMILES,inhibition
1,CC(Nc1nc(N2CCOCC2)nc2ccccc12)c1ccccc1 (configuration not stated),-1.07% (inactive)
2,Cc1ccc(C)c(CN2CCC(CNC(=O)Nc3ccc(C)c(F)c3)CC2)c1,-1.95% (inactive)
3,CCC(CC)c1nnc(NS(=O)(=O)Cc2ccccc2)s1,-1.98% (inactive)
4,Cc1cc(C)c2c(n1)nn1c(-n3ccnc3)cc(C)nc21,5.51% (inactive)
5,O=C(NNC(=S)NCCCN1CCOCC1)c1ccncc1,6.22% (inactive)
6,COCCCNC(=S)N(CCN(C)C)Cc1cc2cc3c(cc2[nH]c1=O)OCCO3,1.43% (inactive)
7,CCCc1cc(=O)oc2cc(OCC(=O)Nc3ccc(CN4CCOCC4)cc3)c(Cl)cc12,0.28% (inactive)
8,NC(=O)c1ccc(NC(=O)COC(=O)c2c3c(nc4ccccc24)/C(=C\c2ccc4c(c2)OCO4)CCC3)cc1,20.7% (active)
9,Cc1c(C=O)c2ccccc2n1CCOc1ccccc1,-0.2% (inactive)
10,Fc1ccc(-c2ccc(CNCc3ccccn3)o2)cc1Cl,38% (active)
11,CCc1ccc(/C=C2\SC(N3CCOCC3)=NC2=O)cc1,-0.98% (inactive)
12,c1ccc(-c2nccc(-c3ccc(-n4cnc5ccccc54)cc3)n2)nc1,59.9% (active)
13,COc1ccc(-c2csc3ncnc(N4CCN(S(=O)(=O)c5ccccc5C#N)CC4)c23)cc1,-2% (inactive)
14,Cc1cc(C)c([N+](=O)[O-])cc1-c1ccc(/C=N/NC(=O)c2nonc2N)o1,-3.27% (inactive)
15,CCn1cc(CN2CCC(C(=O)Nc3cccc(-c4cccc(Cl)c4)c3)CC2)c(C)n1,-1.75% (inactive)
16,Cc1cccc(-c2nc(Nc3ccc(O)cc3)c3ccccc3n2)c1,-0.38% (inactive)
17,Cc1cc(C)c2c(n1)nn1c(N3CCN(c4cccc(Cl)c4)CC3)cc(C)nc21,-6.43% (inactive)
18,Cc1ccc(NS(=O)(=O)c2ccc3c(c2)NC(=O)CO3)cc1,-3.86% (inactive)
19,Cc1cc(Nc2ccc(N3CCOCC3)cc2)c2cccc(C)c2n1,2.18% (inactive)
20,CCN(CC)CCCNC(=O)c1cn(C)c2ccc(S(=O)(=O)N(C)C3CCCCC3)cc2c1=O,2.02% (inactive)
21,COc1ccc(C(=O)NCCNc2ccc([N+](=O)[O-])cn2)cc1,0.89% (inactive)
22,Cn1cnnc1SCc1nnc(-c2ccccc2Br)o1,-0.36% (inactive)
23,c1ccc(Nc2nc(N3CCOCC3)c3ccccc3n2)cc1,-0.89% (inactive)

row,SMILES,inhibition
1,CC(=O)c1ccc(-c2ccc(Cn3c(C)nc4cc(N)c(C)nc43)cc2)cc1,21.7% (active)
2,Cc1cc2c(cc1C)[n+](C)cn2CC(O)COCC1CC=CCC1 (configuration not stated),-3.17% (inactive)
3,Cc1cnc(C(=O)OCc2c(C)cc(C(C)(C)C)cc2C)cn1,0.21% (inactive)
4,CCc1ccc(N(CC(=O)NCc2cccnc2)S(=O)(=O)c2ccccc2)cc1,-2.09% (inactive)
5,COc1ccc(Br)cc1CN1CCN(C(=O)c2cccc(OC)c2OC)CC1,-0.04% (inactive)
6,Cc1cccc(N2C(=O)c3cccnc3C2=O)c1,-0.49% (inactive)
7,CCNC(=O)c1c(O)c2cccc3c2n(c1=O)CC3,1.77% (inactive)
8,Cc1cc(C)cc(N(CC(=O)NC2CCCC2)C(=O)CCC(=O)Nc2cc(C)on2)c1,-2.81% (inactive)
9,CCn1c(SCc2cccc(C(=O)O)c2)nnc1-c1ccc(Cl)cc1,-1.15% (inactive)
10,COc1cc(NC(=O)CCNC(=O)Cn2ccc3ccccc3c2=O)cc(OC)c1OC,-1.82% (inactive)
11,CCCc1ccc(OCCNC(=O)c2ccco2)cc1,33.4% (active)
12,O=C(O)CS/C(=C\c1ccc(F)cc1)c1nc2ccccc2s1,2.23% (inactive)
13,CCOC(=O)C(Cc1ccc(N)cc1)N1C(=O)c2ccccc2C1=O (configuration not stated),-2.51% (inactive)
14,COc1ccc(CNc2cc(C)cc(C)c2)cc1OC,-0.65% (inactive)
15,CCOCCCNc1nc(-c2ccccc2)nc2ccccc12,1.44% (inactive)
16,CCCCn1c(N)c(N(CC)C(=O)c2ccccc2C(F)(F)F)c(=O)[nH]c1=O,-0.36% (inactive)
17,Cc1ccc2cc(/C=N/Nc3ccc(C(=O)O)cc3)c(Cl)nc2c1,1.26% (inactive)
18,O=C1N=C(N2CCc3ccccc3C2)S/C1=C\c1ccc(O)cc1,0.39% (inactive)
19,COc1ccc(CCNc2nc3ccc(C)cc3n3cnnc23)cc1OC,0.51% (inactive)
20,Cc1c(C)c2c(OCC(=O)NCCCO)cc3c(c2oc1=O)CCC(C)(C)O3,1.34% (inactive)
21,O=C(Cc1cccs1)Nc1nnc(SCc2ccc(F)cc2)s1,0.7% (inactive)
22,Cc1cc(=O)oc2c1ccc1ccccc12,10.6% (active)
23,CC(CC(=O)N1CCN(c2ccccc2)CC1)S(=O)(=O)c1ccc2c(c1)NC(=O)CS2 (configuration not stated),-2.34% (inactive)

row,SMILES,inhibition
1,COc1ccc(S(=O)(=O)N2CCN(C)CC2)c(C)c1,1.39% (inactive)
2,CCCCNC(=S)NNC(=O)c1cc(C)on1,9.24% (active)
3,COc1cc(CN2CCCC(C(=O)c3ccc(SC)cc3)C2)cc(Cl)c1O (configuration not stated),-0.31% (inactive)
4,S=c1[nH]nc(COc2ccccc2)n1-c1ccccc1,-1.69% (inactive)
5,CS(=O)(=O)Nc1ccccc1N=C(c1ccccc1)c1ccccc1,-0.7% (inactive)
6,CN(C)CCSc1nc(N)c2c3c(sc2n1)COC(C)(C)C3,10.3% (active)
7,Cc1cc(=O)oc2c(C)c(OCC(=O)NCCc3ccc(S(N)(=O)=O)cc3)ccc12,10.4% (active)
8,NC(=O)COc1ccc2c3c(c(=O)oc2c1)CCCCC3,7.97% (active)
9,Brc1cc(/C=N/n2cnnc2)oc1Br,-2.87% (inactive)
10,Cc1ccccc1N1CCN(CCCOc2ccc3c(C)cc(=O)oc3c2)CC1,-0.43% (inactive)
11,Cc1ccc(CN(N=Nc2nonc2N)c2nonc2N)c(C)c1,-1.22% (inactive)
12,CCOc1c(Br)cc(/C=C2\C(=O)N(CCC#N)N=C2C)cc1OC,0.69% (inactive)
13,Cn1c(-c2sc3cc(C(F)(F)F)cnc3c2-c2ccccc2)n[nH]c1=S,-7.11% (inactive)
14,Cc1cc(C)c2c(n1)nn1c(N3CCOCC3)cc(C)nc21,16.1% (active)
15,CCCc1cc(=O)oc2c(C)c(OCC(=O)N3CCC(C(=O)O)CC3)ccc12,-1.65% (inactive)
16,CC1CN(S(=O)(=O)c2ccc(C(=O)Nc3sccc3C(N)=O)cc2)CC(C)O1 (configuration not stated),-1.24% (inactive)
17,Cc1ccccc1-c1n[nH]c(=S)n1/N=C/c1ccc(-c2ccccc2Br)o1,-6.24% (inactive)
18,Cc1ccc(S(=O)(=O)c2nc(-c3cccs3)oc2NCc2cccnc2)cc1,-1.14% (inactive)
19,Cc1ccc2c(C)c(C(=O)N3CCN(c4ccncc4)CC3)oc2c1C,3.45% (inactive)
20,OC(CN1C2=NCCCN2c2ccccc21)c1ccc(Br)cc1 (configuration not stated),-1.66% (inactive)
